From PubChem BioAssay AID686978 (National Center for Advancing Translational Sciences (NCATS), 2013)
Among all 420,000 compounds or so, about 64,000 (15%) were called active. About 27% were inconclusive and are not listed. The call rests on the fitted dose curve; in most records, active means well fitted inhibition curve with a large enough effect; inconclusive means small, poorly fitted or top-dose-only effect; inactive means flat fitted curve, though single readings scatter. A selection follows.

assay: qHTS for Inhibitors of human tyrosyl-DNA phosphodiesterase 1 (TDP1): qHTS in cells in absence of CPT; details: DT40 Tdp1-/- hTDP1 cells, no CPT, ATP luminescence, 48 h; activity change, negative = growth inhibition: at 46.2 µM (top of the series); further: nearly all actives have a fitted effect of over 55% in size
Method in brief: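 Growth kinetics read by CellTiter-Glo luminescence after ≥48 hr at 37 °C. Cells: DT40 Tdp1-/- stably carrying human TDP1, 400 per well, compound exposure in the absence of CPT (DMSO vehicle).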
On the % scale 0 is the no-effect control and ±100 the full control effect; potency means the concentration at half of the fitted maximal effect.

Row | Structure (SMILES) | activity change, negative = growth inhibition | Potency
1 | Cc1cccc2sc(N(CCCN(C)C)C(=O)CCS(=O)(=O)c3ccccc3)nc12 | – | 1.64 µM (active)
2 | CC(C)CNC(=O)c1cc(-c2ccc(Br)cc2)on1 | -14.2% (inactive) | –
3 | CCOCCn1ccc2c(OCC(=O)NCc3ccc(C)cc3)cccc2c1=O | -13.9% (inactive) | –
4 | NS(=O)(=O)c1ccccc1NC(=O)c1c(O)c2ccccc2[nH]c1=O | -24.1% (inactive) | –
5 | COc1cc(CN2CCC(n3nccc3NC(=O)CCCc3ccccc3)CC2)ccc1O | 1.27% (inactive) | –
6 | CC(C)(C)c1ccc(C(=O)NCC(c2ccco2)S(=O)(=O)c2ccc(F)cc2)cc1 (stereo not drawn) | – | 20.6 µM (active)
7 | Cc1ccc(NC2=C(c3ccc(C(F)(F)F)cc3)C(=O)c3ccccc32)cc1F | – | 8.2 µM (active)
8 | COc1ccc2[nH]cc(CCNc3nc(-c4cccc(NS(C)(=O)=O)c4)nc4ccccc34)c2c1 | – | 13 µM (active)
9 | O=C(CCc1ccc(S(=O)(=O)N2CCOCC2)cc1)NN=C1CCCCCCC1 | -23.8% (inactive) | –
10 | CC(C)C(=O)Nc1ccc2oc(=O)ccc2c1 | 9.1% (inactive) | –
11 | Fc1cc(Br)ccc1NC(=S)Nc1cccnc1 | -4.8% (inactive) | –
12 | O=C(c1cc(-c2ccc(Cl)s2)nc2ccccc12)N1CCOCC1 | -23.9% (inactive) | –
13 | O=C(c1cc(-c2ccc(O)cc2)on1)N1CCCc2ccccc21 | -27.9% (inactive) | –
14 | CCn1c(Cc2ccccc2)nnc1SCC(=O)Nc1ccccc1 | -13% (inactive) | –
15 | O=C1CC(N2CCN(c3ccc(F)cc3)CC2)C(=O)N1c1ccccc1 (stereo not drawn) | -10.2% (inactive) | –
16 | CSc1ccc(CCNC(=O)c2cnn(-c3ccccc3)c2-n2cccc2)cc1 | – | 14.6 µM (active)
17 | Cc1cccc(NC(=O)COc2ccccc2C)n1 | -22.7% (inactive) | –
18 | COc1ccc(/C=C/c2noc(-c3ccccc3OC(C)=O)n2)cc1 | -13.5% (inactive) | –
19 | O=C(CSc1ccc(-c2ccco2)nn1)Nc1cccc(F)c1 | – | 20.6 µM (active)
20 | Cc1cc(C)nc(/N=C2\NC(=O)CC(C(=O)O)N2c2ccc(Cl)cc2Cl)n1 (stereo not drawn) | 1.51% (inactive) | –
21 | O=C(O)c1ccc(Nc2nc(-c3ccccc3)c3cc(Br)ccc3n2)cc1 | -23.2% (inactive) | –
22 | CC(C)(C)n1ncc2c(=O)n(Cc3ccc(Cl)cc3)cnc21 | – | 23.1 µM (active)

Row | Structure (SMILES) | activity change, negative = growth inhibition | Potency
23 | CCC1CCc2c(sc(NC(C)=O)c2C#N)C1 (stereo not drawn) | -4.74% (inactive) | –
24 | Cc1cc(C(=O)NCCCc2ccccc2)no1 | -4.19% (inactive) | –
25 | CN1CCN(S(=O)(=O)c2ccc3[nH]cc(C(=O)O)c(=O)c3c2)CC1 | -1.96% (inactive) | –
26 | N#CC(Cc1cc2ccccc2n1S(=O)(=O)c1ccccc1)OCc1ccccc1 (stereo not drawn) | -27.1% (inactive) | –
27 | O=S(=O)(Nc1cc(Cl)ccc1N1CCOCC1)c1ccccc1Cl | -1.88% (inactive) | –
28 | COc1ccc(C)c(Cn2c(-c3nonc3N)nc3ccccc32)c1 | – | 2.31 µM (active)
29 | O=C1c2ccccc2C(=O)N1c1ccc(S(=O)(=O)N2CCOCC2)c2ccccc12 | -11.7% (inactive) | –
30 | CCCC1NC(=O)NC(C)=C1C(=O)OCC (stereo not drawn) | -0.636% (inactive) | –
31 | O=C(CCNS(=O)(=O)c1ccc(Br)s1)NCc1ccccc1Cl | -6.47% (inactive) | –
32 | O=C(COC(=O)c1ccccc1F)Nc1cc(S(=O)(=O)N2CCOCC2)ccc1N1CCCC1 | 1.56% (inactive) | –
33 | CN1C(=O)[C@H]2[C@@H](C3CC3)N3C(=O)CN(Cc4ccccc4)C(=O)[C@@]3(C)[C@H]2C1=O | 2.76% (inactive) | –
34 | Cc1nnsc1C(=O)NCc1c(F)cccc1Cl | -7.8% (inactive) | –
35 | O=C(NCCc1cccc(F)c1)C1CC(O)CN1C(=O)Nc1ccccc1 (stereo not drawn) | -11.9% (inactive) | –
36 | CCN(CC)S(=O)(=O)c1ccc(NC(=O)c2cnc(C)cn2)cc1 | 3.23% (inactive) | –
37 | CCc1ccccc1NC(=O)[C@@H]1CCC(=O)N1C1OC(=O)c2c1ccc(OC)c2OC (stereo partly drawn) | 4.6% (inactive) | –
38 | Cc1cc(C)c(C#N)c(SCc2ccccc2C(=O)O)n1 | -15% (inactive) | –
39 | COc1ccc(CCNC(=O)COC(=O)c2cnc(Cl)c(Cl)c2)cc1 | 1.66% (inactive) | –
40 | COc1ccc(N2C(=O)C(O)C2c2ccc(C)cc2)cc1 (stereo not drawn) | -27% (inactive) | –
41 | O=c1c(/C=N/O)coc2ccc(Cl)cc12 | -19% (inactive) | –
42 | Cc1ccc(S(=O)(=O)N2[C@@H](c3cccc4ccccc34)C(C(=O)O)=C[C@H]2C(C)(C)C)cc1 | 5.31% (inactive) | –
43 | COc1ccccc1CNc1ncncc1-c1cccnc1 | -3.33% (inactive) | –
44 | CCNS(=O)(=O)c1ccc(CCC(=O)N2CCN(c3cc(Cl)ccc3C)CC2)cc1 | – | 11.6 µM (active)

Row | Structure (SMILES) | activity change, negative = growth inhibition | Potency
45 | CCOC(=O)COc1ccc([N+](=O)[O-])cc1 | -6.06% (inactive) | –
46 | CCCC(C(=O)n1nc(C)cc1C)C(NS(=O)(=O)c1ccc(C)cc1)c1ccccc1 (stereo not drawn) | – | 23.1 µM (active)
47 | O=C(COc1ccc(S(=O)(=O)Nc2cccc(C(F)(F)F)c2)cc1)N1CCOCC1 | -13.8% (inactive) | –
48 | COC(=O)CCNC(=O)c1ccc2[nH]c(C)c(C)c2c1 | -9.72% (inactive) | –
49 | O=S(=O)(Cc1ccc(Cl)cc1Cl)c1ccc(Cl)cc1 | – | 1.03 µM (active)
50 | Cc1ccc(C(=O)Nc2ccn(C)n2)cc1 | 11.8% (inactive) | –
51 | Cc1ccc(C)c(NC(=O)C2CC(=O)N(C(C)C)C2)c1 (stereo not drawn) | -3.74% (inactive) | –
52 | Cc1cc(C)c(C#N)c(SCc2ccc3c(c2)OCO3)n1 | -17% (inactive) | –
53 | CN1CCN(S(=O)(=O)c2ccc(NC(=O)C3CCCO3)cc2)CC1 (stereo not drawn) | -6.78% (inactive) | –
54 | CCOc1ccc(C(CC(=O)O)n2cnnn2)cc1OC (stereo not drawn) | -2.39% (inactive) | –
55 | CCCN(CC(=O)Nc1ccccc1C)C(=O)c1cc(=O)[nH]c2ccccc12 | -16.5% (inactive) | –
56 | O=[N+]([O-])c1cc([N+](=O)[O-])c(Oc2cc(F)cc(F)c2F)cc1NN1CCCCC1 | -23.3% (inactive) | –
57 | NC(=O)C1CCN(CC(O)CSc2ccc(F)cc2)CC1 (stereo not drawn) | -3.19% (inactive) | –
58 | Cc1ccccc1S(=O)(=O)N1[C@@H](c2cccc(Cl)c2)C(C(=O)O)=CC[C@H]1c1ccc(Cl)cc1 | -5.82% (inactive) | –
59 | O=C(Nc1nnc(-c2ccc(F)cc2)s1)c1c(F)cccc1Cl | -13% (inactive) | –
60 | COc1ccc(/C=N/Nc2nc3ccccc3c(=O)[nH]2)cc1 | -29% (inactive) | –
61 | CCOC(=O)c1nc(C)n(-c2ccc(Cl)cc2Cl)n1 | -12.1% (inactive) | –
62 | Cc1cc(=O)oc(C)c1C(=O)NCCN(C)Cc1ccccc1 | 0.281% (inactive) | –
63 | Cc1ccnc(NC(=O)C(C)N2C(=O)c3ccccc3C2=O)c1 (stereo not drawn) | 24.5% (inactive) | –
64 | O=C(c1cc2ccccc2o1)N1CCN(Cc2ccccc2)CC1 | 5.01% (inactive) | –
65 | COC(=O)C1[C@H]2SC(C)(C)C(C(=O)OC)N2C(=O)N1Cc1nc2ccccc2s1 (stereo partly drawn) | -3.96% (inactive) | –
66 | COc1ccc2nc(-c3ccccn3)ccc2c1 | – | 3.26 µM (active)

Row | Structure (SMILES) | activity change, negative = growth inhibition | Potency
67 | CC(C)(CNC(=O)CNC(=O)C1CCCCC1)N1CCOCC1 | -16.2% (inactive) | –
68 | CCOC(=O)c1c(NC(=S)Nc2ccccc2C)sc2c1CCC2 | -3.31% (inactive) | –
69 | COc1ccc(C)cc1S(=O)(=O)Nc1cccc(Cl)c1Cl | -19.3% (inactive) | –
70 | COc1ccc(C2C(C#N)=C(/N=C/N3CCOCC3)OC3=C2C(=O)CC(C)(C)C3)cc1OC (stereo not drawn) | -4.9% (inactive) | –
71 | Cc1cccc2c1-c1sc(C(=O)NCCCN3CCc4ccccc4C3)cc1CO2 | – | 20.6 µM (active)
72 | CCc1ccc(NC(=O)N2CCc3ccccc3C2)cc1 | -15% (inactive) | –
73 | Cn1c(=O)[nH]c(=O)c2c1nc(N1CCN(C(c3ccccc3)c3ccccc3)CC1)n2CCO | – | 16.4 µM (active)
74 | Cc1ccc(Cl)cc1NC(=O)Cc1ccc(-n2c(C)nc3cccnc32)cc1 | – | 23.1 µM (active)
75 | CN(Cc1ccccc1Cl)C(=O)C1CCC(=O)N(CCc2cccc(F)c2)C1 (stereo not drawn) | -23.9% (inactive) | –
76 | Cc1ccc(C)c(S(=O)(=O)n2cnc3ccccc32)c1 | 5.49% (inactive) | –
77 | COc1ccc(/C=C(\C#N)c2c[nH]c3ccccc23)cc1 | – | 0.651 µM (active)
78 | CC1(C)CC(=O)C=C(c2ccccc2CO)C1=O | -8.99% (inactive) | –
79 | CN(CC(=O)Nc1c(Cl)cccc1Cl)C(=O)c1ccncc1 | -2.4% (inactive) | –
80 | Cc1cccc(N=C2NN=C(c3c[nH]c4ccccc34)CS2)c1 | -13.4% (inactive) | –
81 | COc1ccc(S(=O)(=O)NCC2CCCN(C(=O)c3occc3C)C2)cc1 (stereo not drawn) | 4.89% (inactive) | –
82 | COC(=O)c1ccc(CNC(=O)c2ccc3oc(C(C)C)nc3c2)cc1 | -23% (inactive) | –
83 | Cc1ccc(S(=O)(=O)N(C)C)cc1NC(=O)/C=C/c1cccs1 | -25% (inactive) | –
84 | CCOc1ccc(S(=O)(=O)NCCC(=O)NCC2CCCO2)cc1 (stereo not drawn) | 6.02% (inactive) | –
85 | Cc1ccc(NC(=S)N/N=C2/CCCc3c(C)cc(C)cc32)cc1 | -5.78% (inactive) | –
86 | O=C(COc1ccc2oc3c(c2c1)CCCC3)Nc1ccccn1 | -15.6% (inactive) | –
87 | CN(C)c1ccc(/C=C/C=C/c2ccnc3ccccc23)cc1 | – | 2 µM (active)
88 | O=C(Nc1cccnc1Oc1ncnc2cc(Cl)ccc12)c1ccc(F)cc1 | 1.07% (inactive) | –

Row | Structure (SMILES) | activity change, negative = growth inhibition | Potency
89 | CCOc1ccccc1Nc1ccc(C(=O)O)cc1[N+](=O)[O-] | 8.42% (inactive) | –
90 | FC(F)(F)c1nnc2sc(-c3ccco3)nn12 | 15.9% (inactive) | –
91 | O=C(N[C@@H](Cc1c[nH]c2ccccc12)C(=O)O)OCC1c2ccccc2-c2ccccc21 | -25.3% (inactive) | –
92 | COCCNc1cc(-c2c(C)noc2C)ncn1 | -8.82% (inactive) | –
93 | O=C(NCC1CC1)c1onc(CSc2ccccc2)c1C(=O)NCC1CC1 | – | 20.6 µM (active)
94 | O=C(NCc1cccs1)c1ccc(Br)o1 | 11.6% (inactive) | –
95 | Nc1ccn(CC(=O)N2CCN(c3ccccn3)CC2)c(=O)n1 | -6.28% (inactive) | –
96 | O=C(NCCCN1CCCCCC1)c1ccc(N2CCCC2=O)cc1 | -2.76% (inactive) | –
97 | CC1(C(=O)NS(=O)(=O)Cc2cccc(Cl)c2)CCN1C(=O)Cc1ccccc1 (stereo not drawn) | -22.5% (inactive) | –
98 | CCCCC(NC(=O)c1cccc(Br)c1)C(=O)O (stereo not drawn) | 1.16% (inactive) | –
99 | COc1ccc(NC(=O)CSc2nnc(Cc3ccccc3)c(=O)n2N)cc1 | -10.7% (inactive) | –
100 | C/C(CC(=O)Nc1ccc(Cl)cc1)=N\NC(=O)C(=O)NCCO | -17% (inactive) | –
101 | O=C(C1=C[C@H](c2coc3ccccc3c2=O)C[C@H](OCc2ccc(CO)cc2)O1)N1CCOCC1 | -14.3% (inactive) | –
102 | O=C(CSc1cccc2cccnc12)N/N=C/c1cccnc1 | – | 4.11 µM (active)
103 | CCn1c(CSc2ncccn2)nnc1SCC(=O)N1c2ccccc2CC1C (stereo not drawn) | -7.77% (inactive) | –
104 | COc1ccc(CCN2C(=O)C3CC=C(C)CC3C2=O)cc1OC (stereo not drawn) | -29.3% (inactive) | –
105 | CNC(=O)CN1C(=O)c2ccccc2S1(=O)=O | -4.63% (inactive) | –
106 | CCCOc1ccc(C(=O)CCC(=O)OC(C)C(=O)Nc2ccc(NC(C)=O)cc2)cc1 (stereo not drawn) | -9.79% (inactive) | –
107 | C=CCOc1ccc(/C=C/C(=O)OC(C)C(=O)Nc2ccc(NC(C)=O)cc2)cc1 (stereo not drawn) | 3.52% (inactive) | –
108 | CC(=O)c1ccc(S(=O)(=O)NC2CC(=O)N(c3ccc4c(c3)OCCO4)C2)cc1 (stereo not drawn) | -14.5% (inactive) | –
